Screens: PubChem, National Center for Advancing Translational Sciences (NCATS)
HepG2 viability – HepG2 cytotoxicity, counter-screen for TGF-b inhibitors; HepG2 CAGA-GFP viability, ATP luminescence, 18 h; Potency, µM (doses to about 46.1 µM), most hits filed as cytotoxic; 0.76% of 410,000 active
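CellTiter-Glo luminescence gave cytotoxicity after 18 hours at 37 degrees C. The cells were HepG2 CAGA-GFP in 1% FBS DMEM, stimulated with 500 pg/mL TGF-beta after compound addition. %Activity was normalised to no-cell wells (complete cell-killing) and DMSO (no toxicity), and curves were fitted and classified.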
TGFb SMAD3 inh – blocks TGF-b signaling; Potency, µM (doses to about 46.1 µM), hits mostly inhibitors; AID 588855; HepG2 CAGA-GFP TGF-b/SMAD3 reporter, GFP fluorescence, 18 h; TGF-beta stimulated, 500 pg/mL final; 1.2% of 410,000 active; also: nearly all actives have a fitted effect of over 65% in size
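Smad-responsive CAGA-GFP expression was quantified in HEPG2 cells exposed to compounds and 500 pg/mL final TGF-beta for 18 h at 37 degrees C; unstimulated wells defined full inhibition.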
ALOX12 inh – inhibitors of human 12S-lipoxygenase ALOX12; 1.1% of 580,000 active; Potency, µM (doses to about 108 µM), actives largely listed as inhibitors; P18054; AID 1671190; purified 12hLO, xylenol orange hydroperoxide absorbance
Target sequence (P18054 whole entry, looked up): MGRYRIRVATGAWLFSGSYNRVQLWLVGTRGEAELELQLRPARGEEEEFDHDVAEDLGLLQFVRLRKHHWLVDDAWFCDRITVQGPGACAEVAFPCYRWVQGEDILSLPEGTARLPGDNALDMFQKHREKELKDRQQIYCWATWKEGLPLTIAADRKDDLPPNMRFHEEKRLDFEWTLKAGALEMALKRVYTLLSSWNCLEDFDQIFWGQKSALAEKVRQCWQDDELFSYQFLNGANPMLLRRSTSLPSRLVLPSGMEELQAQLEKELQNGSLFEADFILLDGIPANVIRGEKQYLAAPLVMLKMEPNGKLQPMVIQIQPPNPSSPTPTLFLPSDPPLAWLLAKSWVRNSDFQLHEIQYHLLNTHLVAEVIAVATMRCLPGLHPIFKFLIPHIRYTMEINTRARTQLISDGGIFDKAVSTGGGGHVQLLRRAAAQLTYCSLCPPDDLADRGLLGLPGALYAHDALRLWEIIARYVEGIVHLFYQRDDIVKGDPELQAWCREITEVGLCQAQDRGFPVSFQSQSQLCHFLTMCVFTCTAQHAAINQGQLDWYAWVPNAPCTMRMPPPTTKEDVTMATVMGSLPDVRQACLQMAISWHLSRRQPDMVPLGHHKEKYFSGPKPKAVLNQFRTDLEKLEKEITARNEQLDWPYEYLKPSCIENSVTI
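Purified human 12hLO at 150 nM in 25 mM Hepes, 0.01% Triton X-100, pH 7.0, preincubated 15 min at room temperature with compound. Reaction started with 40 uM arachidonic acid, 30 min at room temperature. Hydroperoxide measured by Fe-xylenol orange, 573/405 nm absorbance ratio.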
ATXN viability – cell viability loss in ATXN counter-screen; S2 cells (HEK-293 line with an ATXN2-luciferase reporter) viability, CellTiter-Fluor protease fluorescence, 24 h; Potency, µM (top dose mostly 56.7 µM), hits mostly cytotoxic; 0.49% of 400,000 active; also: nearly all actives have a fitted effect of over 40% in size
ATXN2 expr inh – inhibitors of ATXN2 expression. Potency, µM (doses to about 57 µM), usual class: inhibitors. HEK-293 ATXN2-luciferase reporter, luminescence, 24 h. 0.72% of 360,000 active. AID 1745845; also: nearly all actives have a fitted effect of over 55% in size
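ATXN2-luciferase reporter cells (luciferase flanked by upstream and downstream ATXN2 gene portions) were treated 24 h at 37 °C with compounds at up to 57 uM. SteadyGlo luminescence gave expression; GF-AFC fluorescence gave viability.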
A number is an active result; - = inactive; ? = inconclusive; . = no result given; ! = a repeat was not active; [ ] = dose if it differs, or a comment. Sampled rows, rich in hits. Any-hit rate of the full collection: about 2.7%. Calls follow the shape of the dose curve; as a rule, active = well fitted curve in the direction sought with a large enough effect; inconclusive = small, poorly fitted or top-dose-only effect, or another doubt; inactive = no such curve, though single readings can be large; an effect the other way counts as inactive or inconclusive.

SMILES	HepG2 viability	TGFb SMAD3 inh	ALOX12 inh	ATXN viability	ATXN2 expr inh
Clc1nssc1=Nc1ccc(Br)cc1	-	?	4µM	?	-
C=C(CN(C)C)C(=O)c1ccc(OC2OC(COC(C)=O)C(OC(C)=O)C(OC(C)=O)C2OC(C)=O)cc1 (configuration not stated)	-	?	?	9.47µM	?
O=C(CCN1C(=O)C2C3C=CC(C4CC34)C2C1=O)Oc1cccc2cccnc12 (configuration not stated)	6.3µM	5µM	-	-	?
Cc1ccc2oc(C(=O)N(C)CCOc3ccc(F)cc3)cc(=O)c2c1	.	.	-	.	.
N#C/C(=C(/O)CN1CCCCC1)c1nc(-c2ccc(Cl)cc2)cs1	-	-	-	-	-
Oc1ccc2ccccc2c1-c1sc(Nc2ccccc2)n[n+]1-c1ccc(F)cc1	-	-	?	-	-
O=C(c1ccccc1)c1ccc(CN2C(=O)c3ccccc3C2=O)o1	-	-	-	-	-
COc1ccccc1C(=O)N1CCC2(CC1)NC(=O)N(c1cccc(F)c1)N2	.	.	2.51µM	.	.
O=C(NC(O)C(=O)c1ccc(F)cc1)c1ccccc1 (configuration not stated)	.	.	-	.	.
Cc1cc(F)ccc1S(=O)(=O)Nc1ccccc1C(=O)Nc1ccccc1-c1nc2ccccc2[nH]1	7.9µM	?	.	.	?
C=C(c1nc2ccccc2s1)C1Cc2cccc3c2N(CCC3)C1 (configuration not stated)	7.1µM	4µM	.	.	.
COc1ccccc1Nc1n[nH]c(=S)s1	-	-	14.1µM	-	-
O=C(CSc1nncn1CCc1cccs1)Nc1ccccc1	.	.	-	.	.
Cc1ccc(Nc2cc(C)c3ccc(O)cc3n2)cc1C	10µM	?	?	-	.
CCOC(=O)c1oc2cc(OCC(=O)c3ccccc3)ccc2c(=O)c1-c1ccc2c(c1)OCCO2	.	.	-	.	.
CN1CCN(c2ncc3nc(-c4cc(F)cc(F)c4)c(=O)n(Cc4cccs4)c3n2)CC1	.	.	17.8µM	.	.
O=C(CCN1CCC(c2ccccc2)C1)c1cccc2ccccc12 (configuration not stated)	.	.	25.1µM	.	.
CCOC(=O)c1ccc(NC(=O)c2cc[n+]([O-])cc2)cc1	.	.	-	.	.
COc1cccc(-c2nc(S(=O)(=O)c3ccc4c(c3)OCCO4)c(N3CCOCC3)o2)c1	.	.	-	.	.
C=CCOC(=O)C1=C(C)NC(SCC(N)=O)=C(C#N)C1c1ccc(C)cc1 (configuration not stated)	-	?	-	-	-
O=C1NC(=Nc2ccccc2Cl)S/C1=C\c1cc([N+](=O)[O-])ccc1O	-	-	32µM	?	?
O=C(Nc1ccc(Cl)cc1)N1CCN(c2ccc3nnc(-c4ccc(F)cc4)n3n2)CC1	-	14µM	-	?	?
COc1ccc(NC(=O)CSc2cc(-c3ccccc3)nc(C)n2)cc1	-	?	-	.	.
Cc1cc(C)c(NC(=O)CN2CCN(C(=O)C3CC3)CC2)c(C)c1	.	.	-	.	.
Cc1ccccc1Nc1nc(CSc2nnnn2C2CC2)cs1	.	.	28.2µM	.	.
SMILES	HepG2 viability	TGFb SMAD3 inh	ALOX12 inh	ATXN viability	ATXN2 expr inh
NC(N)=NN=C(c1ccc(F)cc1)c1ccc(C(F)(F)F)cc1	-	10µM	?	.	?
Nc1nc(-c2ccccc2)c(N=Nc2cccc3ccccc23)s1	-	11µM	-	?	-
O=C(NC1=NCCS1)C1COc2ccccc2O1 (configuration not stated)	-	-	-	-	2.51µM
CCN1CCN(Cc2ccc(NC(=O)c3ccc(C)c(NC(=O)c4c[nH]c5cc(C(F)(F)F)ccc5c4=O)c3)cc2C(F)(F)F)CC1	15.8µM!	11.2µM	?	7.08µM	3.98µM!
CN(CCNC(=O)NC1CCCC(C(F)(F)F)C1)Cc1ccccc1 (configuration not stated)	.	.	-	.	.
COc1ccc([N+](=O)[O-])cc1NC(=O)COC(=O)c1ccc2c(c1)NC(=O)CS2	.	.	-	.	.
CCCCCCn1c(=O)c(-c2ccccc2)c(O)c2ccccc21	-	-	?	-	-
N#C/C(=C(/O)CN1CCN(c2ccccc2F)CC1)c1nc(-c2ccc(Cl)cc2)cs1	-	7.9µM	-	-	?
O=C(/C=C/c1cccc(F)c1)c1ccc(N2CCOCC2)cc1	-	13µM	-	-	-
CC[C@@]1(c2cccc(C)c2)C(=O)N(C(=O)OC)N1C(=O)OC	-	-	-	-	-
CC(=O)c1c(C)oc2ccc(N(C(C)=O)S(=O)(=O)c3ccc(Cl)c([N+](=O)[O-])c3)cc12	-	-	-	.	25.1µM
N#CC1=C(SCC(=O)NC2CC2)NC(=O)C(C#N)C12CCCCC2 (configuration not stated)	-	-	-	-	-
COc1cc2ncnc(N3CCN(C(=O)Nc4ccc(Oc5ccccc5)cc4)CC3)c2cc1OC	-	10µM	.	.	.
COc1ccc(-n2nc(C#N)c(Cl)cc2=O)cc1	17.8µM	15.8µM	-	.	?
Cc1noc2c(NCCN(C)C)cc(-c3ccc(Cl)cc3)nc12	.	.	-	.	.
Cc1ccc(NC(=S)N/N=C/c2c(C)[nH]c3ccccc23)cc1	-	?	32µM	-	-
CC(=NNC(=S)Nc1ccccc1)c1ccccn1	-	?	?	?	.
COc1ccc(Cl)cc1NC(=O)c1nc2ccccc2nc1N1CCCCC1	.	.	-	.	.
Cc1[nH]n(-c2ccccc2)c(=O)c1/C=N/NC(=O)c1cccc([N+](=O)[O-])c1	-	?	-	?	14µM
COc1ccccc1CCC(=O)N1CCC2(CC1)CC(O)CCO2 (configuration not stated)	.	.	-	.	.
N#CCCCCOc1ccc(-c2ccccc2)cc1	.	.	-	.	.
CCCCOCCCNC(=O)C[C@@H]1C[C@@]2(C(=O)OCC)CCCC=C2N(Cc2cccc3ccccc23)C1=O	.	.	?	35µM	?
O=C(NCCc1ccccn1)C(F)(F)c1ccccc1	.	.	-	.	.
Cc1ccc(-n2ncc(C(=O)NCCN3CCc4ccccc4C3)c2C2CCN(C(=O)OC(C)(C)C)CC2)c(C)c1	-	16µM	-	.	?
CC1=NOC(=O)/C1=C\c1ccc(-c2cc(Cl)ccc2Cl)o1	-	-	2.2µM	-	-
O=C(NC(=S)Nc1ccccc1N1CCCCC1)c1ccco1	-	11µM	?	-	-
Cc1ccc(S(=O)(=O)n2nc(-c3ccc(Cl)cc3)nc2NCc2ccco2)cc1	-	-	13µM	-	-
CC1(C(=O)OCC(=O)c2ccc(Br)cc2)CC1(Cl)Cl (configuration not stated)	.	.	-	.	.
CCOc1ccc(NS(=O)(=O)c2ccc3[nH]cc(C(=O)NCc4ccccc4)c(=O)c3c2)cc1	-	-	?	-	-
